According to PubChem BioAssay (NCI):
The panel holds about 83,000 compounds, 20% with a hit somewhere; the sample as a whole holds those more often.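 Cells were grown in 96-well plates and exposed to the test compound at a single concentration for 48 hours; results are reported as percent growth, with values below 10 considered active.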 The source made the active and inactive calls.

What follows are molecules tested on HCC-2998 colon (assay: NCI-60 one-dose screen, 48 h (100 = growth as untreated, 0 = no growth, -100 = all killed)). Conditions: 10 µM.

Row | Structure (SMILES) | growth
1 | C=CCN(CC=C)C(=O)[C@H](CC)[C@@H]1CC[C@@H](C)[C@@H]([C@H](C)[C@@H](O)[C@@H](C)C(=O)[C@H](CC)C2O[C@]3(C=C[C@@H](O)[C@]4(CC[C@@](C)([C@H]5CC[C@](O)(CC)[C@H](C)O5)O4)O3)[C@H](C)C[C@@H]2C)O1 (some centres undefined) | 12.6% (inactive)
2 | O=C1CCn2c1c(O)c1ccccc1c2=O | 109% (inactive)
3 | COc1ccc(-c2cc(-c3ccccc3)nc(SCCCCCCC(=O)NO)n2)cc1 | 79.4% (inactive)
4 | Cc1ccc(NC(=S)NNC(=S)Nc2ccc(C)cc2)cc1 | 68.9% (inactive)
5 | c1cncc(-c2csc(-c3c[nH]c4ccccc34)n2)c1 | 107% (inactive)
6 | CN(C)CCOc1cccc(-c2nc3sccn3c2-c2ccnc(S(C)(=O)=O)n2)c1 | 106% (inactive)
7 | CC(C)(C)c1ccc(S(=O)(=O)N[C@H]2CC[C@H]3[C@@H]4CCc5cc(OS(=O)(=O)O)ccc5[C@H]4CC[C@]23C)cc1 | 73.2% (inactive)
8 | Nc1nccc(OCCO)n1 | 97.4% (inactive)
9 | CC(C)c1ccc(C(C)C(=O)N(CC2=C(C(C)c3ccccn3)c3ccccc3C2)C(C)C)cc1 (centres undefined) | 37.3% (inactive)
10 | Cc1c2cnccc2c(C)c2c1c1cc(O)ccc1n2C(C)C | 20.8% (inactive)
11 | CCc1ccc(C2=NN(c3ccc(S(C)(=O)=O)cc3)C(=O)CC2)cc1 | 46.6% (inactive)
12 | COc1cc2c(cc1NC(=O)C(Cl)Cl)-c1ccc(NC(=O)C(Cl)Cl)cc1C2 | -98.5% (active)
13 | COc1cc(/C=C2\CCCC3=C2NC(N)=NC3c2cc(OC)c(OC)c(OC)c2)cc(OC)c1OC (centres undefined) | -35.2% (active)
14 | COc1ccc(-c2nn(-c3cccc(Cl)c3)cc2-c2cc(-c3ccccc3)[nH]c(=O)c2C#N)cc1 | 49.9% (inactive)
15 | CC(C)(C)OC(=O)N1CCc2c(sc3ncnc(N/N=C/c4ccccc4Br)c23)C1 | 92.3% (inactive)
16 | COc1ccc(-c2nn(-c3cccc(Cl)c3)cc2-c2nc(N)[nH]c(=O)c2C#N)cc1 | 80.9% (inactive)
17 | COc1ccc(-c2cc(-c3ccc(Cl)cc3)nc(SCCCC(=O)NO)n2)cc1 | -10% (active)
18 | COc1ccc(-c2nn(-c3cccc(Cl)c3)cc2-c2c(C#N)c(=O)n3[nH]c(-c4ccccc4)nc3c2C#N)cc1 | 108% (inactive)
19 | Cc1ccc(-n2c(C)nn3c(=O)c4c5c(sc4nc23)CN(C)CC5)cc1 | 97.2% (inactive)
20 | CCn1c(CSc2nc3ccccc3c(=O)n2CCc2ccccc2)n[nH]c1=S | 99% (inactive)

Row | Structure (SMILES) | growth
21 | COc1cc2cc(Oc3ccc(NC(=O)Nc4ccc(Cl)c(Cl)c4)cc3)c(C)nc2cc1OC | 37.6% (inactive)
22 | CCOC(=O)c1sc2ncnc(Nc3ccc4c(cnn4C(=O)Nc4ccc(C)c(Cl)c4)c3)c2c1C | 94.1% (inactive)
23 | CN1CCc2c(sc3nc4n(-c5ccc(Cl)cc5)c(=O)[nH]n4c(=O)c23)C1 | 102% (inactive)
24 | COc1cc2c3c(n(C4CCN(C)CC4)c(=O)c2cc1OC)-c1cc2c(cc1C3=O)OCO2 | 66.3% (inactive)
25 | CCOC(=O)CSc1nc(-c2cc(OC)ccc2OC)cc(-c2ccc(OC)cc2)c1C#N | 85.5% (inactive)
26 | CC(C)N(CCOc1ccc(-c2nc3sccn3c2-c2ccnc(S(C)(=O)=O)n2)cc1)C(C)C | 88% (inactive)
27 | N#Cc1ccc(C(=O)CSc2nccc(Nc3ccc(C(=O)O)cc3)n2)cc1 | 100% (inactive)
28 | O=C(CNc1nnc(-c2cccnc2SCc2ccccc2)s1)Nc1nc(Cl)cc(Cl)n1 | 122% (inactive)
29 | COc1ccc(N(C)c2ncnc3occ(C)c23)cc1 | 7.26% (active)
30 | COC(=O)C1OC1c1cc([N+](=O)[O-])ccc1OC (centres undefined) | 96.1% (inactive)
31 | N#Cc1c(-c2ccc(Cl)cc2)cc(-c2cc(O)ccc2O)nc1N | 52.7% (inactive)
32 | CN(C)CCN(Cc1ccccc1)c1ccc2ccccc2n1 | 97.5% (inactive)
33 | COC(=O)c1c[nH]c2cc(OC(C)C)c(OC(C)C)cc2c1=O | 104% (inactive)
34 | C=C/C(C)=C/C[C@]1(C)[C@H](C)[C@@H](OC(=O)CCC)[C@H](O)[C@@]23C(=C[C@H](OC)C[C@@H]12)[C@@H](OC(=O)CCC)O[C@H]3OC(C)=O | -80.7% (active)
35 | O=C(Nc1cc([N+](=O)[O-])c2[nH]c(=O)c3ccccc3c2c1)C(F)(F)F | 89.3% (inactive)
36 | Nc1nc(Cl)nc2c1ncn2C1O[C@H](CO)[C@@H](O)[C@@H]1F (some centres undefined) | 57.3% (inactive)
37 | COc1ccc(-c2nn(-c3cccc(Cl)c3)cc2/C=C2\NC(=S)N(c3ccc(Cl)cc3)C2=O)cc1 | 23.2% (inactive)
38 | COc1ccc2c(c1)OC(N)=C(C#N)C2c1cc(OC)c(OC)c(OC)c1 (centres undefined) | 15% (inactive)
39 | IC(I)I | 98% (inactive)

Each molecule was assayed on KM12 colon in the same assay as above. Conditions: 10 µM.

Row | Structure (SMILES) | growth
40 | C=CCN(CC=C)C(=O)[C@H](CC)[C@@H]1CC[C@@H](C)[C@@H]([C@H](C)[C@@H](O)[C@@H](C)C(=O)[C@H](CC)C2O[C@]3(C=C[C@@H](O)[C@]4(CC[C@@](C)([C@H]5CC[C@](O)(CC)[C@H](C)O5)O4)O3)[C@H](C)C[C@@H]2C)O1 (some centres undefined) | 27.5% (inactive)
41 | O=C1CCn2c1c(O)c1ccccc1c2=O | 109% (inactive)
42 | COc1ccc(-c2cc(-c3ccccc3)nc(SCCCCCCC(=O)NO)n2)cc1 | 60.3% (inactive)
43 | Cc1ccc(NC(=S)NNC(=S)Nc2ccc(C)cc2)cc1 | 60.5% (inactive)
44 | c1cncc(-c2csc(-c3c[nH]c4ccccc34)n2)c1 | 81.8% (inactive)
45 | CN(C)CCOc1cccc(-c2nc3sccn3c2-c2ccnc(S(C)(=O)=O)n2)c1 | 102% (inactive)
46 | CC(C)(C)c1ccc(S(=O)(=O)N[C@H]2CC[C@H]3[C@@H]4CCc5cc(OS(=O)(=O)O)ccc5[C@H]4CC[C@]23C)cc1 | 40.9% (inactive)
47 | Nc1nccc(OCCO)n1 | 97.8% (inactive)
48 | CC(C)c1ccc(C(C)C(=O)N(CC2=C(C(C)c3ccccn3)c3ccccc3C2)C(C)C)cc1 (centres undefined) | 37.5% (inactive)
49 | Cc1c2cnccc2c(C)c2c1c1cc(O)ccc1n2C(C)C | 3.74% (active)
50 | CCc1ccc(C2=NN(c3ccc(S(C)(=O)=O)cc3)C(=O)CC2)cc1 | 17.3% (inactive)
51 | COc1cc2c(cc1NC(=O)C(Cl)Cl)-c1ccc(NC(=O)C(Cl)Cl)cc1C2 | -65.5% (active)
52 | COc1cc(/C=C2\CCCC3=C2NC(N)=NC3c2cc(OC)c(OC)c(OC)c2)cc(OC)c1OC (centres undefined) | -75.8% (active)
53 | COc1ccc(-c2nn(-c3cccc(Cl)c3)cc2-c2cc(-c3ccccc3)[nH]c(=O)c2C#N)cc1 | 69.8% (inactive)
54 | CC(C)(C)OC(=O)N1CCc2c(sc3ncnc(N/N=C/c4ccccc4Br)c23)C1 | 92.1% (inactive)
55 | COc1ccc(-c2nn(-c3cccc(Cl)c3)cc2-c2nc(N)[nH]c(=O)c2C#N)cc1 | 56% (inactive)
56 | COc1ccc(-c2cc(-c3ccc(Cl)cc3)nc(SCCCC(=O)NO)n2)cc1 | 18% (inactive)
57 | COc1ccc(-c2nn(-c3cccc(Cl)c3)cc2-c2c(C#N)c(=O)n3[nH]c(-c4ccccc4)nc3c2C#N)cc1 | 94% (inactive)
58 | Cc1ccc(-n2c(C)nn3c(=O)c4c5c(sc4nc23)CN(C)CC5)cc1 | 96% (inactive)
59 | CCn1c(CSc2nc3ccccc3c(=O)n2CCc2ccccc2)n[nH]c1=S | 92.3% (inactive)

Row | Structure (SMILES) | growth
60 | COc1cc2cc(Oc3ccc(NC(=O)Nc4ccc(Cl)c(Cl)c4)cc3)c(C)nc2cc1OC | 13.9% (inactive)
61 | CCOC(=O)c1sc2ncnc(Nc3ccc4c(cnn4C(=O)Nc4ccc(C)c(Cl)c4)c3)c2c1C | 95.4% (inactive)
62 | CN1CCc2c(sc3nc4n(-c5ccc(Cl)cc5)c(=O)[nH]n4c(=O)c23)C1 | 100% (inactive)
63 | COc1cc2c3c(n(C4CCN(C)CC4)c(=O)c2cc1OC)-c1cc2c(cc1C3=O)OCO2 | 75.9% (inactive)
64 | CCOC(=O)CSc1nc(-c2cc(OC)ccc2OC)cc(-c2ccc(OC)cc2)c1C#N | 71.3% (inactive)
65 | CC(C)N(CCOc1ccc(-c2nc3sccn3c2-c2ccnc(S(C)(=O)=O)n2)cc1)C(C)C | 90.4% (inactive)
66 | N#Cc1ccc(C(=O)CSc2nccc(Nc3ccc(C(=O)O)cc3)n2)cc1 | 105% (inactive)
67 | O=C(CNc1nnc(-c2cccnc2SCc2ccccc2)s1)Nc1nc(Cl)cc(Cl)n1 | 97.9% (inactive)
68 | COc1ccc(N(C)c2ncnc3occ(C)c23)cc1 | -33.2% (active)
69 | COC(=O)C1OC1c1cc([N+](=O)[O-])ccc1OC (centres undefined) | 99.3% (inactive)
70 | N#Cc1c(-c2ccc(Cl)cc2)cc(-c2cc(O)ccc2O)nc1N | 27.2% (inactive)
71 | CN(C)CCN(Cc1ccccc1)c1ccc2ccccc2n1 | 101% (inactive)
72 | COC(=O)c1c[nH]c2cc(OC(C)C)c(OC(C)C)cc2c1=O | 106% (inactive)
73 | C=C/C(C)=C/C[C@]1(C)[C@H](C)[C@@H](OC(=O)CCC)[C@H](O)[C@@]23C(=C[C@H](OC)C[C@@H]12)[C@@H](OC(=O)CCC)O[C@H]3OC(C)=O | 8.41% (active)
74 | O=C(Nc1cc([N+](=O)[O-])c2[nH]c(=O)c3ccccc3c2c1)C(F)(F)F | 87.2% (inactive)
75 | Nc1nc(Cl)nc2c1ncn2C1O[C@H](CO)[C@@H](O)[C@@H]1F (some centres undefined) | 51.4% (inactive)
76 | C#CC(C)(O)[C@@H]1C[C@H](CC(=O)O)C1(C)C (some centres undefined) | 108% (inactive)
77 | COc1ccc(-c2nn(-c3cccc(Cl)c3)cc2/C=C2\NC(=S)N(c3ccc(Cl)cc3)C2=O)cc1 | 26.6% (inactive)
78 | COc1ccc2c(c1)OC(N)=C(C#N)C2c1cc(OC)c(OC)c(OC)c1 (centres undefined) | -10.3% (active)
79 | IC(I)I | 104% (inactive)
